An excerpt weighted towards active compounds, which were near 2.4% of everything screened.
GLP1R cytotox: cytotoxic in the GLP-1 receptor inverse agonist counter-screen. HEK293 cAMP-luciferase reporter cells, luminescence, 24 h. Potency, µM (doses to about 38.3 µM), without a hit: at the top dose activity change, negative = inhibition, most hits filed as inhibitors. 410,000 compounds, 0.13% hits;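 also: loss of luciferase light is scored as toxicity; potency is read from the fitted curve at half-maximal effect; % is scaled to controls: 0 for no effect and ±100 for the full control effect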
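A 23 nL compound transfer followed 12 hours of cell culture at 37 deg C; exposure then lasted 24 hr. Luciferase assay detection reagent was dispensed and plates read for luminescence after a 12 min room-temperature wait.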
TRHR agonist-1: TRH receptor (human) agonism; P34981; TRHR cells, calcium flux fluo-8, FDSS agonist mode; activation, % at 2 µM; 360,000 compounds, 0.18% hits; in the data active = activation above about 30%; also: 0% is about no effect
Target sequence (P34981 whole entry, looked up): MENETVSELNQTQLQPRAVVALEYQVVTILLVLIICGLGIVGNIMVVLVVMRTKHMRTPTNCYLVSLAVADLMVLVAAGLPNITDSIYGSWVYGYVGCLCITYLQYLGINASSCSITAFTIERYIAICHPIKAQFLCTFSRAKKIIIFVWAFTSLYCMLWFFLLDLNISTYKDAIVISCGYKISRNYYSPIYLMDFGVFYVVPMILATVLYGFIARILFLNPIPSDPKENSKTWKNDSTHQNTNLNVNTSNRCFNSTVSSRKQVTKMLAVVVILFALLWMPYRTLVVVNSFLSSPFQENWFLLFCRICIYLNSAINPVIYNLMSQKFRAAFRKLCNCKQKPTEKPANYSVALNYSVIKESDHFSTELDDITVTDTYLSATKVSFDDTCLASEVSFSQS
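Fluo-8-loaded TRHR cells; 10 s baseline, compound added, kinetic Ca2+ fluorescence read 1/s, agonist mode.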
TRHR enhancer-1: allosteric enhancers of human TRH receptor. P34981. 360,000 compounds, 0.66% hits. enhancement, % at 2 µM. AID 493056. TRHR cells, fluo-8 calcium fluorescence, EC20 TRH enhancement; in the data active = enhancement above about 30%; also: 0% is about no effect
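Enhancer read-out: after compound pinning and an initial kinetic agonist-mode read, an EC20 of TRH (10 nM final) was injected and fluo-8 calcium signal (Ex 480/Em 530) followed at 1 s/cycle for 100 cycles in TRHR-expressing cells.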
GLP-1R inv ag: acts as inverse agonist at human GLP-1 receptor. P43220. HEK293 GLP-1R CRE-luciferase, luminescence, 24 h; GLP-1R form is constitutively active. AID 624417. Potency, µM (titrated, usually from 38.3 µM), inactives show at the highest dose activity change, negative = inhibition, hits mostly inhibitors. 410,000 compounds, 1.6% hits; also: potency is read from the fitted curve at half-maximal effect; % is scaled to controls: 0 for no effect and ±100 for the full control effect; nearly all actives have a fitted effect of over 55% in size
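HEK293 cells stably co-expressing constitutively active GLP-1R and a cAMP-responsive luciferase reporter were seeded in DMEM with 10% Nu serum, given compounds after 12 h, and incubated 24 h at 37 deg C. Luminescence was then read.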
GLP-1R agonist: agonists of human GLP-1 receptor; P43220; AID 624172; Potency, µM (titrated, usually from 45.6 µM), for the others: top-dose activation, usual class: activators; 380,000 compounds, 0.007% hits; HEK293 GLP-1R CRE-luciferase, luminescence, 4-6 h; cells express a hypersensitive GLP-1R form; also: potency is read from the fitted curve at half-maximal effect; % of control where 0% means no effect
PTHR1 ag: agonists of human PTHR1 parathyroid hormone receptor; AID 743266; 410,000 compounds, 0.075% hits; HEK293 GP2 PTHR1 cells, GloSensor cAMP luminescence, 1 h; Potency, µM (series often up to 115 µM), for the others: at the top dose activation, actives largely listed as activators; also: potency is read from the fitted curve at half-maximal effect; nearly all actives have a fitted effect of over 55% in size
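HEK-293-derived GP2 cells expressing PTHR1 and a GloSensor cAMP reporter, 3,000/well, plated overnight, given luciferin plus IBMX (each 0.5 mM as added) for 1 h at 37 °C, then compound for 1 h at 37 °C. Luminescence was read after 15 min at room temperature.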
TRHR enhancer-2: human TRH receptor allosteric enhancement confirmation; shares compounds with TRHR enhancer-1; TRH receptor cell assay, enhancer confirmation qHTS; activity change, negative = inhibition, % at 46.1 µM; 970 tested, under 10 active;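 also: compound effect scored on response to added TRH at EC20 of 10 nM; 0% is about no effect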
TRHR agonist-2: human TRH receptor agonism confirmation; 970 compounds, 8% hits; shares compounds with TRHR enhancer-1; Potency, µM (series often up to 46.1 µM), inactives show at the top dose activation, hits mostly activators; TRHR-expressing cells, agonist activation read-out; also: potency is read from the fitted curve at half-maximal effect; 0% is about no effect; nearly all actives have a fitted effect of over 75% in size
An asterisk follows results filed as active; i = inactive; ? = inconclusive; . = not tested or not shown; [ ] = remark or other dose. Unless noted, calls follow the shape of the dose curve; as a rule, active = well fitted curve in the direction sought with a large enough effect; inconclusive = small, poorly fitted or top-dose-only effect, or another doubt; inactive = no such curve, though single readings can be large; an effect the other way counts as inactive or inconclusive.

SMILES	GLP1R cytotox	TRHR agonist-1	TRHR enhancer-1	GLP-1R inv ag	GLP-1R agonist	PTHR1 ag	TRHR enhancer-2	TRHR agonist-2
Cc1nc(C)n(CC(O)COc2ccc3cc(Br)ccc3c2)n1 (configuration not stated)	4%	-1	44*	-5%	19%	?	?	6%
COc1ccccc1C1c2ccc3ccccc3c2Oc2ncn(CCCO)c(=N)c21 (configuration not stated)	?	-1	0	?	14%	-5%	.	.
O=C(N/C(=C/c1ccc(Br)cc1)C(=O)N1CCOCC1)c1ccc(Br)o1	-1%	-1	97*	-27%	11%	-9%	-2	1%
COCCNC(=S)N/N=C/c1ccc(-c2ccc([N+](=O)[O-])cc2)o1	-6%	34*	2	8%	1%	25%	-8	10µM*
CC(=O)n1nc(-c2ccncc2)nc1SCC(=O)Nc1cccc(Cl)c1	1%	0	10	17%	0%	-5%	.	.
Cc1cccc(S(=O)(=O)Nc2nc3ccccc3nc2Nc2ccc3c(c2)OCO3)c1	0%	0	44*	-13%	-1%	-33%	-10	2%
COc1ccc(/C=N/OCC(=O)NC(c2ccccc2)c2ccccc2)c(OC)c1	1%	1	-1	8.9µM*	1%	-24%	.	.
Cc1ccc(-c2nnc(Nc3ccc(CC(N)=O)cc3)c3ccccc23)cc1S(N)(=O)=O	-2%	0	52*	18%	6%	i	-5	3%
CCOC(=O)c1cccc(NS(=O)(=O)c2c(C)[nH]c(=O)[nH]c2=O)c1	-5%	0	-5	-1%	-4%	-3%[57.5 µM]	.	.
Cc1nc2ccc(C(=O)Nc3ccccc3Cl)cc2s1	1%	-1	51*	2%	6%	-41%	3	1%
COc1ccc(C(C[N+](=O)[O-])c2c(-c3ccccc3)cc3ccccn23)cc1 (configuration not stated)	?	0	54*	?	0%	-32%	-1	4%
CC(C)CCNC(=O)NC(=O)CSc1nnc(-c2ccccc2Br)o1	14%	0	42*	0%	8%	-90%	-3	2%
N#Cc1ccccc1S(=O)(=O)N1CCN(C(=O)[C@H](Cc2ccccc2)NC(=O)c2ccco2)CC1	-12%	1	2	-25%	-1%	i	.	.
O=C1C(Cc2ccccc2)C(c2ccccc2)N1c1ccccc1 (configuration not stated)	23%	0	-3	?	-1%	i	.	.
O=C(CSC(=S)N1CCCCC1)N1N=CCC1c1ccccc1 (configuration not stated)	0%	0	53*	0%	6%	-6%[57.5 µM]	4	1%
CCOC(=O)C1CCCN(Cc2cn[nH]c2-c2ccc(F)cc2F)C1 (configuration not stated)	6%	0	-5	-9%	-1%	0%	.	.
O=Cc1ccc(OCc2ccc3c(c2)OCO3)cc1	-19%	26	-1	?	8%	-23%	-5	2%
Cc1nnc(SCC(=O)N(C)c2c(N)n(Cc3ccccc3)c(=O)[nH]c2=O)n1Cc1ccccc1	-2%	1	1	-11%	4%	i	.	.
NC(=O)NCCCC(NC(=O)c1ccc(C#CC2(O)CCCCC2)cc1)C(=O)O (configuration not stated)	-2%	0	43*	21%	0%	-12%	-4	-1%
COc1ccc(/C(C)=N/NC(=O)CNC(=O)c2ccco2)cc1	-6%	0	46*	0%	8%	i	-2	1%
CN1CCS/C1=C/C=C1\SC(=S)N(CC(=O)O)C1=O	-26%	27	-3	?	-1%	i	4	21µM*
O=C(O)c1ccc(-c2ccc(OS(=O)(=O)c3ccccc3F)cc2)cc1	-14%	1	-5	108%	7%	-24%	.	.

Screening results (PubChem BioAssay)
